The target of test [1] is T1, Aspartate--tRNA(Asp/Asn) ligase (Mycobacterium tuberculosis (strain ATCC 25618 / H37Rv)) (UniProt P9WFW3). Also: in the data most compounds retested in dose-response had high values.
T1 sequence (whole entry): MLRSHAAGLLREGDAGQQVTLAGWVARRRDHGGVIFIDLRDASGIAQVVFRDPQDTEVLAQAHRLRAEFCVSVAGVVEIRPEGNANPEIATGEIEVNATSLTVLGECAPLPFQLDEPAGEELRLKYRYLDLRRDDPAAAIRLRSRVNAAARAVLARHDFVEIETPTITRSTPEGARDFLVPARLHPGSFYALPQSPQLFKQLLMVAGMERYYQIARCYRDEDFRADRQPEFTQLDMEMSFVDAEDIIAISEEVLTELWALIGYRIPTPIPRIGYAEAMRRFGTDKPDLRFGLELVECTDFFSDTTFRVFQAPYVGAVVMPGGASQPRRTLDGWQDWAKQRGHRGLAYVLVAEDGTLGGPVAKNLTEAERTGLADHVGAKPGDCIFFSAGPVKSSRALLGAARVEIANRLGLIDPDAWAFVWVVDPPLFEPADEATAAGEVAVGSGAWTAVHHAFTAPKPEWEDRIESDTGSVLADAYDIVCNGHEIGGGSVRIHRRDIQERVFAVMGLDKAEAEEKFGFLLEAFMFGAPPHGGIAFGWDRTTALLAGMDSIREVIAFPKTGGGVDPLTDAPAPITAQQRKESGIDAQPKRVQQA
Put plainly: Assay for Asp RNA synthetase-1 from Mycobacterium tuberculosis. In kind it is functional. More on the design: scale not given: direction of the effect not stated beside the values. To be noted: 30 µM.

In test [2] the target is Shiga toxin 2 (Escherichia coli O157:H7) (UniProt P09385+P09386). The test is described as follows: E. coli 0.157:H7 Shiga Toxin SOP - stx2 screening assay. To be noted: 30 µM. Also on record: scale not given: direction of the effect not stated beside the values. Type of test: functional.

For `CN1CC2(CCN(Cc3ccoc3)CC2)COc2ccccc2S1(=O)=O`, the Percent Effect in test [1] is -0.268%; in test [2], -18.6%.
For `Cc1noc(C)c1CCC(=O)N1CCN(CCn2cccn2)CC1` the same measures were -5.26% and -11.4%.
Taken in the same sequence, the figures for `CN(C)CC1CN(Cc2ccsc2)Cc2nccn2C1` (stereo not given) were 4.71% and -1.56%.
For `CCC1CN(CCC(=O)N(C)C)CCN1CCOC` (stereo not given) the same measures were 2.89% and 22.5%.
`CN(Cc1nnc(C2CC2)n1C)C1CCN(Cc2ccc(F)cc2)C1` (stereo not given): the values for the Percent Effect in test [1] and in test [2] were 11.8% and 9.62%, respectively.
As to `CCc1nnc2n1CCN(C(=O)c1csc(-c3cnn(C)c3)n1)C2`, the Percent Effect in test [1] was 0.836%; in test [2], -15.8%.
Consider `Cc1cc(=O)[nH]c(SCC(=O)N(C)CC2Cc3ccccc3CN2C)n1` (stereo not given), for which the Percent Effect in test [1] worked out at 1.96%; in test [2], 5.78%.
For the compound `CCC1=N[C@@]2(CC[C@@H]3CN(C(=O)Nc4ccc(F)cc4)C[C@@H]32)C(=O)N1`, the Percent Effect in test [1] amounted to 0.408%; in test [2], 5.29%.
For `Cc1nc(CN2CCCC(CCc3ccc(F)cc3F)C2)c[nH]1` (stereo not given) the same measures were -7.38% and -3.15%.
For `Cc1cnn(CC(C)NCc2csc(-c3cnn(C)c3)n2)c1` (stereo not given) the same measures were 1.91% and -23.5%.
For `CNc1cc(C)nc(C2CN(Cc3cc[nH]n3)CCO2)c1` (stereo not given) the same measures were -0.432% and 13.3%.
As for `O=C(NCc1cn2c(n1)CN(CC1CCOCC1)CC2)C1CCC1`, the figures for the Percent Effect in test [1] and in test [2] were 0.662% and -18.2%, respectively.
Consider `Cn1cc(CNC2CCCN(Cc3noc(C4CC4)n3)C2)cn1` (stereo not given), for which the figures for the Percent Effect in test [1] and in test [2] were -1.26% and 24.8%, respectively.
For `Cn1ccc(C(=O)NC2CCC23CCN(C(=O)c2ccncc2)CC3)c1` (stereo not given) the same measures were 0.319% and -10.5%.
Taken in the same sequence, the figures for `Cc1nc([C@@H]2C[C@@H]3CCN(C(=O)c4ccnnc4)C[C@H]3O2)sc1C` were 4.24% and -9.81%.
Regarding `c1csc(-c2nc(CN3CCOC(Cn4cccn4)C3)co2)c1` (stereo not given), the Percent Effect in test [1] came out at 9.95%; in test [2], 13.2%.
Consider `Cc1cccc(CN2C(=O)CCC23CCN(Cc2cccn2C)CC3)n1`, for which the Percent Effect turned out to be 0.796% in test [1] and 0.0983% in test [2].
With `Cc1noc(C2CCN(C(=O)c3ccc(NC4CC4)nc3)CC2)n1`, the Percent Effect is 1.21% in test [1] and -7.73% in test [2].
As to `CCc1nc(C)c(C(=O)NCCN2CCC(C)CC2)s1`, the Percent Effect is -0.879% in test [1] and -68.3% in test [2].
On to `O=C([C@@H]1CCO[C@@H]2CCN(Cc3cccnc3)C[C@H]21)N1CCCCO1`, for which the figures for the Percent Effect in test [1] and in test [2] were 6.53% and -26.6%, respectively.
As to `Cc1nc(C)c(C(=O)N2CCCC2c2nnc3n2CCCCC3)s1` (stereo not given), the Percent Effect in test [1] is -7.53%; in test [2], -17.2%.
For `COc1ccc(CNC(=O)N2CCC(Cc3cnn(C)c3)C2)cc1C` (stereo not given) the same measures were -2.9% and 18%.
For `O=C(c1cscn1)N1C[C@@H]2[C@@H](C1)OCC(=O)N2CC1CCCC1` the same measures were 4.1% and -48.6%.
For `C[C@@H]1CN(C(=O)c2cnc(C3CC3)nc2)CC[C@@]1(O)C1CCOCC1` the same measures were 1.53% and 0.847%.
As to `Cc1ccccc1CC(=O)N(C)C1CCCC1`, the Percent Effect in test [1] is -6.33%; in test [2], -21%.
`CNC(=O)NC(=O)Cn1cc(-c2ccccc2)cn1`: the Percent Effect in test [1] is -2.46%; in test [2], 5.7%.
For `CCn1c(C)cc(C(=O)N2CCCC(c3nc(C)no3)C2)c1C` (stereo not given), the Percent Effect worked out at 3.31% in test [1] and 9.36% in test [2].
Taken in the same sequence, the figures for `Cc1noc(C)c1CN1CCN(Cc2ccncc2)c2ncccc2C1` were -2.02% and 8.32%.
For `Cc1nc(C2CCCN2C(=O)c2ccccc2)ncc1C(N)=O` (stereo not given) the same measures were -3.02% and -6.25%.
For the compound `CCN(CC1CCOC1)C(=O)Nc1ccc(-n2cncn2)nc1` (stereo not given), the Percent Effect in test [1] was -0.722%; in test [2], -25.9%.
With `Cc1nc(C)c(CC(=O)Nc2ncc(C)s2)c(=O)[nH]1`, the Percent Effect in test [1] was -3.61%; in test [2], 30.1%.
Consider `Cc1nc(CNC(=O)NCCc2ccc(N(C)C)cc2)cs1`, for which the figures for the Percent Effect in test [1] and in test [2] were 6.93% and 16.6%, respectively.
For `O=C(CCc1ccccc1)N1CCn2cc(Cn3cncn3)nc2C1`, the Percent Effect is -1.12% in test [1] and -10% in test [2].
For `CCN(Cc1ccc2c(c1)OCCO2)C(=O)NCc1cc[nH]n1` the same measures were 3.66% and 27.9%.
For `CC(C)N1CCN(C(=O)Nc2cnn(CC(N)=O)c2)CC1` the same measures were -5.08% and -11.9%.
For `Cc1nccn1C1CCCN(C(=O)c2ccc3c(c2)NC(=O)CO3)C1` (stereo not given) the same measures were -2.02% and 24.5%.
In the case of `Cc1nc(CN(Cc2ccccc2)C2CCS(=O)(=O)C2)oc1C` (stereo not given), the Percent Effect in test [1] is -0.478%; in test [2] it was 24.1%.
For `O=C1CCC2(CCN(Cc3nccs3)CC2)N1Cc1ccccc1` the same measures were -2.78% and 13.1%.
For `CC(C)c1cc(NC(=O)CN2CCc3ccccc3C2)on1` the same measures were -1% and -13%.
As to `CN1CCc2c(C#N)c(NCc3ccco3)n3cnnc3c2C1`, the results for the Percent Effect in test [1] and in test [2] were 6.08% and -1.51%, respectively.
As for `Fc1cnc(N2CCC3(COCc4cnc(NCC5CC5)nc43)C2)nc1` (stereo not given), the Percent Effect in test [1] came out at 1.39%; in test [2], 2.48%.
Taken in the same sequence, the figures for `COc1ccc(CN2CCC3(CC2)CCN(c2ncccn2)CC3)cc1` were 2.89% and -0.95%.
In the case of `COCc1nn(C(C)C)c2c1CCN(Cc1cccs1)C2`, the Percent Effect in test [1] is -2.9%; in test [2] it was 18.3%.
For `CC(=O)N1CCCCC1c1nc2c(c(N3CCCCC3)n1)CN(C)CC2` (stereo not given) the same measures were -1.98% and 2.68%.
As to `Cc1cccc(NC(=O)c2sccc2C)n1`, the Percent Effect is -4.94% in test [1] and -1.59% in test [2].
Regarding `CN1CCOC(CNCc2coc(-c3cccs3)n2)C1` (stereo not given), the Percent Effect is 3.28% in test [1] and -17.6% in test [2].
On to `COc1cc(C)nc(N2CCN(C(=O)c3ccc[nH]3)CC2)n1`, for which the Percent Effect in test [1] was determined as 1.55%; in test [2], 11.2%.
For `CN(C)C1CCN(C(=O)c2ccc(Cn3ccccc3=O)o2)CC1` the same measures were 1.63% and -10.4%.
Taken in the same sequence, the figures for `CCOC(=O)CCC(=O)N1CCC(Oc2ccc(C(F)(F)F)cn2)CC1` were -1.91% and 12.6%.
Taken in the same sequence, the figures for `COc1ccc(S(N)(=O)=O)cc1C(=O)N(C)Cc1cc(C)on1` were -2.1% and -47%.

The values above are taken from ChEMBL document CHEMBL3988442, “University of Dundee, Small-Polar-MMV Screening Library” (2021).
